# Hits are enriched below; roughly 27% of the tested compounds scored in any of these assays.
# CYP2C9 inh = inhibitors of human CYP2C9. CYP2C9 Supersomes, luciferin-H conversion, luminescence. inhibition, % at 5 µM. actives 20% (n = 96,000). AID 777;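 active means blocking of liver enzyme CYP2C9 beyond about 50% at 5 µM, limit read from the data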
# CYP2C19 activ = increases human CYP2C19 enzyme activity | recombinant CYP2C19, luciferin-H EGE luminescence; hits give high values; 0 = fully inhibited enzyme, 1 = untreated enzyme | activation factor at 5 µM | 96,000 tested, under 10 active;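 active means activation factor of at least 2 at 5 µM in the primary screen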;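 further: 0 = wells with 2.5 mM tranylcypromine and 1 = vehicle-only wells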
# CYP2C9 activ = activators of human CYP2C9; P11712; recombinant CYP2C9, luciferin-H conversion, luminescence; hits give high values; factor 1 = untreated enzyme, 0 = blocked; activation factor at 5 µM; actives 1.4% (n = 96,000); AID 1024;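 active means activation factor of 2 or more for CYP2C9 at a 5 µM dose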;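 further: 0 = sulfaphenazole-blocked wells and 1 = vehicle-only wells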
# CYP2C19 inhib = blocks human cytochrome P450 2C19; P33261; CYP2C19 Supersomes, luciferin-H EGE luminescence, 30 min; inhibition, % at 5 µM; actives 21% (n = 96,000);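 active means CYP2C19 inhibition above a set limit at 5 µM in the primary screen, cut at about 50% in these data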;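 further: plate controls were negative control wells for no effect and 2.5 mM tranylcypromine positive control for full effect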
# Cav3 T inh = blocks human Cav3.2 T-type calcium channel; O95180; Cav3.2-expressing cells, Fluo-4 calcium fluorescence FDSS; hits give low values; B-score at 10 µM; actives 4% (n = 100,000); AID 449739;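 active means single-dose well whose peak fluorescence ratio is a statistical outlier from its plate by either plate-standardised score or position-corrected B-score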
# * hit, by the source's call; . = not tested or not shown.
SMILES,CYP2C9 inh,CYP2C19 activ,CYP2C9 activ,CYP2C19 inhib,Cav3 T inh
Cc1ccc(S(=O)(=O)N2CCC(C(=O)N[C@H](C(=O)NC3CCS(=O)(=O)C3)C(C)C)CC2)cc1 (some centres undefined),-10,1.1,1.1,-15,.
O=C(C1CCCCC1)N1CCCc2ccccc21,45,0.3,0.6,67*,0.03
O=C1CS/C(=C\S(=O)(=O)c2ccc(Cl)cc2)N1,57*,0.7,0.4,26,0.13
CCN(CC)c1ccc(C2C(C(C)=O)C(=O)CC(C)(O)C2C(C)=O)cc1 (centres undefined),.,.,.,.,-1.1
O=C(COC(=O)c1ccncc1)NCc1ccccc1,65*,0.1,0.4,85*,0.36
COc1ccc(C(=O)NCc2cn3ccsc3n2)cc1OC,-14,1.1,1.1,-13,0.3
COc1ccc(N2CCN(C(=O)CCCC3=NS(=O)(=O)c4ccccc4N3)CC2)cc1,8,0.9,0.9,5,0.68
CN(Cc1ccccc1)C(=O)c1ccc2c(c1)OCCO2,-4,0.2,1,84*,-0.26
COc1cccc(CNC(=O)C2=C(C)C(=O)OC23CCC(C)CC3)c1 (centres undefined),25,0.1,0.7,91*,-1
COc1cc2ccccc2cc1C(=O)Nc1ccccc1N1CCN(S(C)(=O)=O)CC1,47,0.5,0.5,50*,.
COc1ccc(S(=O)(=O)N2C3CCC2CC(NC(=O)C2CC2)C3)cc1 (centres undefined),4,0.8,1,18,0.62
CCOC(=O)C1C(=O)C=C(c2ccc(Br)cc2)CC1c1ccco1 (centres undefined),28,0.7,0.7,25,-2.2
CN1CCN(c2nc3c(c(=O)[nH]c(=O)n3C)n2CCSc2ncccn2)CC1,9,1,0.9,-4,.
CN(C)c1cccc(C(=O)Nc2ccc3nc4n(c(=O)c3c2)CCCCC4)c1,76*,0.2,0.2,76*,-0.85
COc1ccc(N(C(=O)Cn2cnc3ccccc32)C(C(=O)NC2CCCCC2)c2ccccc2)cc1 (centres undefined),43,0.8,0.6,18,-3.5*
O=P(OC1CCCCC1)(OC1CCCCC1)C(O)c1ccc(Cl)cc1Cl (centres undefined),20,0.9,0.8,13,-0.15
Nc1c(Cl)cc(-c2csc(N3CCCC3c3nc4cc(Cl)c(N5CCCCC5)cc4n3CCOCCO)n2)cc1Cl (centres undefined),.,.,.,.,-0.63
Cc1ccc(C(=O)Nn2c(N)c(S(=O)(=O)c3ccc(C)cc3)c3nc4ccccc4nc32)cc1,12,1,0.9,-4,-5.5*
Cc1ncsc1C(=O)N1N=C2/C(=C/c3ccccc3)CCCC2C1c1ccccc1 (centres undefined),52*,0.9,0.5,6,.
COc1ccc(OCCSc2nnc(C)n2-c2ccccc2)cc1,.,.,.,.,0.26
CC(=O)/C(C#N)=C1\NC(=O)C(Cc2ccc(C)c(C)c2)S1 (centres undefined),94*,1.1,0.1,-5,-1.7
O=C(CSc1nnc(Cn2nnc3ccccc32)o1)Nc1ccc(Cl)cc1,.,.,.,.,0.054
CN(C)CCCNCC(=O)Nc1ccccc1N1CCOCC1,67*,1,0.3,2,0.15
CN1CCCC1CCNS(=O)(=O)c1ccc(Br)cc1 (centres undefined),.,.,.,.,0.93
COc1ccccc1/C=N/NC1=NCCCCC1,2,0.9,1,6,0.51
SMILES,CYP2C9 inh,CYP2C19 activ,CYP2C9 activ,CYP2C19 inhib,Cav3 T inh
CCOC(=O)N1CCN(Cc2nc3c(c(=O)[nH]c(=O)n3C)n2CCCc2ccccc2)CC1,34,1,0.7,5,0.95
Cc1cc(C)c(C#N)c(N2CCN(CCOc3ccc(Cl)cc3)CC2)n1,22,0.8,0.8,16,-2.2
CC1(c2ccccc2)CC(C)(C)N2C(=O)C3(C(C#N)=C(N)Oc4cc(O)ccc43)c3cccc1c32 (centres undefined),8,1.1,0.9,-9,-4.9*
CCN(CC)c1ccc(NC(=O)c2cccc(F)c2)c(C)c1,-92,1,1.9,4,-0.012
COc1ccc(C2(O)CCN(C(=O)Cc3cccnc3)CC2)cc1,16,0.4,0.8,58*,-0.6
O=C(O)CCC(=O)Nc1ccc(C(=O)N2CCCCC2)cc1,15,0.8,0.8,15,.
CC1(c2ccccc2)NC(=O)N(CC(=O)NC(=O)NC2CCCC2)C1=O (centres undefined),21,0.5,0.8,53*,-0.016
c1ccc(Cn2nnnc2C(c2cccs2)N2CCSCC2)cc1 (centres undefined),.,.,.,.,-3.4
CCN(CCCNC(=O)c1c(C)cc(=O)oc1C)c1ccccc1,83*,0,0.2,98*,0.015
Cc1nn(C)c(N)c1C(O)(c1nccn1C)C(F)(F)F (centres undefined),4,1,1,-2,-0.063
C[C@@H]1CC[C@H](O)/C=C/C(=O)O[C@H](C)CC[C@H](O)/C=C/C(=O)O1,.,.,.,.,0.4
Cn1c(-c2ccc3c(c2)OCO3)cnc1NCc1ccc(Cl)cc1,99*,0.3,0,66*,-2.8
Cn1cc(C(=O)NCN2CCCCC2)c2ccccc21,-9,1,1.1,3,.
CC(C)CNC(=O)C1CC(=O)OC12CCCCC2 (centres undefined),3,1,1,-2,-0.098
O=C(c1ccccc1Cl)N1CCc2ccccc2C1,.,.,.,.,0.36
CCOC(=O)C(C)Sc1ccc2nnc(-c3ccc(F)cc3)n2n1 (centres undefined),32,1,0.7,1,-0.38
COc1ccc(N2CCN(C(=O)CSc3nnc(Cn4nnc5ccccc54)n3C)CC2)cc1,34,0.8,0.7,15,0.11
O=C1c2ccccc2C(=O)N1CC(O)Cn1nnc2ccccc21 (centres undefined),34,0.4,0.7,59*,1.1
CCOC(=O)c1cc(OC(=O)c2cccc([N+](=O)[O-])c2)n(-c2ccccc2)n1,46,0.9,0.5,8,0.82
CN1C(=O)S/C(=C/c2cccnc2)C1=O,-1,1.1,1,-9,2.2
CCOC(=O)N1CCN(Cc2c(F)cccc2F)CC1,36,0.2,0.6,76*,-1.1
CCCN(CCC)CCNC(=O)C1c2ccccc2C(=O)N(CCOC)C1c1ccc(F)cc1 (centres undefined),-33,1,1.3,1,1.3
O=C(Nc1ccccc1C(=O)OCC(=O)N1CCc2ccccc2C1)c1ccco1,87*,0.3,0.1,65*,-1.6
CCCn1c(SCC(=O)Nc2ccc(OCC)cc2)nnc1C(C)C,.,.,.,.,0.35
COc1ccc(-n2ccnc2SCC(=O)Nc2ccccc2)cc1,60*,0.4,0.4,60*,-1.5
SMILES,CYP2C9 inh,CYP2C19 activ,CYP2C9 activ,CYP2C19 inhib,Cav3 T inh
CNC(=O)C(Sc1ccccc1)c1ccccc1 (centres undefined),44,0.1,0.6,91*,1.4
Cc1ccc2nc(SCc3nnc(-c4ccccc4Br)o3)[nH]c2c1,75*,0.2,0.3,83*,-3.1
Cc1ccc(-n2c(-c3cccnc3)n[nH]c2=S)c(C)c1,-1,1,1,3,2.1
Cc1noc(C)c1COc1cccc(C(=O)OCC(=O)N2CC(=O)Nc3ccccc32)c1,63*,0.4,0.4,59*,-2
CCc1cc2ccc(C)cc2nc1SCC(=O)N1CCN(C(=O)c2ccco2)CC1,94*,0.3,0.1,65*,-5.1*
CCOc1ccc(S(=O)(=O)n2nnc3ccccc32)cc1C(C)C,8,1,0.9,1,-0.58
COc1ccc(Oc2ccccc2/C=N/O)cc1,-18,0.3,1.2,70*,-1.4

# Screening data (PubChem)
